In the library only some 19% were active in any assay of this set; here they are far more common.
uPA generation = inhibitors of cell surface uPA generation | Potency, µM (top dose mostly 38.3 µM), inactives show at the highest dose activity change, negative = inhibition, actives largely listed as inhibitors | cell surface uPA generation assay, qHTS | 330,000 compounds, 0.31% hits; active = well fitted inhibition curve with a large enough effect; inconclusive = small, poorly fitted or top-dose-only effect; inactive = no such curve, though single readings can be large or run the other way; tested in mouse RAW 264.7 cells; also: potency is read from the fitted curve at half-maximal effect; nearly all actives have a fitted effect of over 55% in size
IL1B secr inh = inhibitors of inflammasome signaling (IL-1 beta secretion). 360,000 compounds, 4.7% hits. AID 743279. THP-1 LPS/ATP IL-1B secretion, AlphaLISA, 16 h; stronger effect = lower value. activity change, % at 57.5 µM; in the data active = activity change below about -50%; inconclusive = mostly about -30% to -49%
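Secreted IL-1B measured by AlphaLISA bead assay after 16 h compound exposure of THP-1 cells; compounds (final up to 57.5 uM) added 1 h before LPS (250 ng/mL) and ATP (1.25 mM) stimulation; lower signal means less secretion.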
HT1080 IDH1KD tx = toxicity to HT-1080 IDH1 knockdown cells (counter line); HT-1080 IDH1 knockdown viability, ATP luminescence, 48 h; 360,000 compounds, 2% hits; Potency, µM (titrated, usually from 46.1 µM), for the others: at the highest dose activity, negative = toxicity, hits mostly cytotoxic;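 also: potency is read from the fitted curve at half-maximal effect; 0% = DMSO wells and -100% = cell-free medium wells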
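Viability of IDH1-knockdown HT-1080 fibrosarcoma cells was assessed by CellTiter-Glo after 48 h at 37 °C with titrated compound; concentration-effect curves were classified by fit quality and response size.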
DT40 TDP1 no CPT = qHTS for Inhibitors of human tyrosyl-DNA phosphodiesterase 1 (TDP1): qHTS in cells in absence of CPT. Potency, µM (titrated, usually from 46.2 µM), without a hit: top-dose activity change, negative = growth inhibition, hits mostly inhibitors. 420,000 compounds, 15% hits. DT40 Tdp1-/- hTDP1 cells, no CPT, ATP luminescence, 48 h; also: potency is read from the fitted curve at half-maximal effect; nearly all actives have a fitted effect of over 55% in size
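Seeded 400 DT40-hTDP1 cells/well (vehicle DMSO, no 20 nM CPT); pinned compounds; ≥48 hr at 37 °C; CellTiter-Glo luminescence as viability measure.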
DT40 TDP1 CPT = growth inhibition of DT40 Tdp1-/-;hTDP1 cells with camptothecin (screen for TDP1 inhibitors) | Potency, µM (doses to about 46.2 µM), for the others: at the top dose activity change, negative = growth inhibition, usual class: inhibitors | AID 686979 | chicken DT40 Tdp1-/-;hTDP1 cells + 20 nM CPT, ATP luminescence, 48 h | 420,000 compounds, 12% hits; also: potency is read from the fitted curve at half-maximal effect; nearly all actives have a fitted effect of over 55% in size
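Chicken DT40 Tdp1-/- cells stably complemented with human TDP1 were seeded at 400 cells/well in medium containing 20 nM camptothecin, exposed to pin-transferred compounds, and grown at 37 °C for at least 48 hr. Viability was read as ATP luminescence.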
HT1080-NT tox = kills 2HG-producing HT-1080-NT fibrosarcoma cells | HT-1080-NT fibrosarcoma viability, CellTiter-Glo ATP luminescence, 48 h | 360,000 compounds, 1.6% hits | Potency, µM (series often up to 46.1 µM), inactives show top-dose activity, negative = less viability, most hits filed as cytotoxic | AID 686970;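 also: NT is the 2HG producing partner of a matched IDH1 knockdown line; potency is read from the fitted curve at half-maximal effect; 0% = DMSO-treated cells and -100% = media-only wells without cells; nearly all actives have a fitted effect of over 55% in size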
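A 48-hour cytotoxicity screen used HT-1080-NT cells plated 2 hours before compound delivery. ATP-based CellTiter-Glo luminescence measured viability, normalized to DMSO and no-cell controls.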
Starred values were filed as active, the others as inactive; i = inactive; ? = inconclusive; nt = no result given; ! = repeats disagree. Unless noted, calls follow the shape of the dose curve; as a rule, active = well fitted curve in the direction sought with a large enough effect; inconclusive = small, poorly fitted or top-dose-only effect, or another doubt; inactive = no such curve, though single readings can be large; an effect the other way counts as inactive or inconclusive. Unless noted, % is scaled to controls: 0 for no effect and ±100 for the full control effect.

SMILES	uPA generation	IL1B secr inh	HT1080 IDH1KD tx	DT40 TDP1 no CPT	DT40 TDP1 CPT	HT1080-NT tox
COc1ccc(NC(=O)c2cc([N+](=O)[O-])ccc2N2CCCC2)cc1S(N)(=O)=O	-12%	-23	-11%	4%	11%	1%
FC(F)Oc1ccc(NC(=S)Nn2cnnc2)cc1	-7%	4	-1%	?	?	2%
Cc1c(C)c2c(c(C)c1OC(=O)c1cccnc1)CC[C@@](C)(CCC[C@H](C)CCC[C@H](C)CCCC(C)C)O2	nt	nt	nt	-7%	-3%	nt
CCOC(=O)c1c(C)[nH]c(C)c1C(=O)COC(=O)c1cc2ccccc2cc1O	4%	-67*	?	16µM*	?	-5%
CN(Cc1c(F)cccc1Cl)C(=O)c1cccc(S(=O)(=O)NCc2ccccc2)c1	15%	-23	2%	18µM*	23µM*	7%
CCOC(=O)[C@]12CCCC=C1N(Cc1ccc3c(c1)OCO3)C(=O)[C@H](CC(=O)N1CCCCC1)C2	nt	-2	5%	15µM*	13µM*	3%
CCc1noc(C)c1C(=O)Oc1ccc(N(C)S(=O)(=O)c2ccc(C)cc2)cc1	?	-15	-18%	2.6µM*	18µM*	-15%
Cc1cccc(NC(=O)c2cc(S(=O)(=O)N(C)c3ccc(F)cc3)ccc2Cl)n1	-6%	?	-11%	8.2µM*	?	-6%
CC(NC(=O)c1cc(COc2cccc(C(F)(F)F)c2)on1)c1nccs1 (stereo not drawn)	?	3	2%	?	-7%	0%
O=C(N/N=C/c1cccc([N+](=O)[O-])c1)c1cc(-c2ccc3c(c2)OCO3)n[nH]1	-1%	2	-3%	-20%	-6%	2%
COc1ccc2[nH]cc(CCNC(=O)/C=C/[C@H]3O[C@@H](n4cc(C)c(=O)[nH]c4=O)C[C@@H]3O)c2c1	nt	-20	15%	9%	0%	16%
Cc1ccccc1NS(=O)(=O)c1cc(C(=O)NCCSC2CCCCC2)ccc1C	-21%	-1	?	?	?	-29%
COc1ccc(C(=O)NC(C)C2CC3CCC2C3)cc1 (stereo not drawn)	-3%	15	0%	?	?	-17%
Cc1cccc(NC(=O)c2cc(-c3cccnc3)nc3c(C)cccc23)n1	0%	i	?	15µM*	?	?
COC(=O)[C@]12CCCCC=C1N(CCC1=CCCCC1)C(=O)[C@H](CC(=O)N1CCCCC1)C2	nt	-6	-25%	23µM*	18µM*	-18%
COCCN(CC(=O)NC1CCCCC1)C(=O)/C=C/C(=O)c1ccc(OC)cc1O	-18%	-101*	?	2.3µM*	2.1µM*	23µM*
CC(C)CN1CCC(=O)N([C@H](CO)Cc2ccccc2)CC1	14%	26	7%	-13%	8%	16%
Cc1ccnc(NC(=O)C(Cc2ccccc2)NC(=O)c2ccccc2)c1 (stereo not drawn)	4%	-30	-12%	16µM*	?	-10%
C[C@@H](c1ccccc1)N1C[C@H](COCc2ccccc2)Oc2cc(N3CCC[C@H]3CO)ccc2S1(=O)=O	nt	-12	-14%	?	?	-14%
CCOC(=O)c1nc(N2CCN(C(=O)OCC)CC2)c2c3c(sc2n1)CCCC3	-8%	-17	10%	26µM*	16µM*	-4%
C(=N\Nc1nc2ccccc2[nH]1)/c1ccncc1	0%	-22	16%	-27%	2%	18%
CCCCCCCCCCC[N+](C)(C)CC/C=C1/c2ccccc2Sc2ccc(Cl)cc21	-11%	-67*	?	2.6µM*	5.8µM*	?
O=C(O)Cn1c(-c2cccs2)cc2cc(Cl)ccc21	nt	nt	nt	1%	-18%	nt
O=C(CSc1nc2ccccc2c(=O)[nH]1)c1ccc(O)c(O)c1	-5%	3	2%	-13%	-26%	-2%
O=C(O)c1cccc(/C=C2/C[C@@H]3[C@@H](/C=C/[C@@H](O)C4CCCCC4)[C@H](O)C[C@@H]3O2)c1	nt	nt	nt	-9%	-3%	nt
SMILES	uPA generation	IL1B secr inh	HT1080 IDH1KD tx	DT40 TDP1 no CPT	DT40 TDP1 CPT	HT1080-NT tox
Cc1cc(C(=O)N2CCC2(C)C(=O)NS(=O)(=O)c2ccccc2Cl)nn1C (stereo not drawn)	nt	-5	20%	-8%	-13%	13%
CCOC(=O)N1CCC(N2Cc3cccc(C(=O)Nc4ccc(N(CC)CC)cc4C)c3C2=O)CC1	6%	-6	-4%	16µM*	?	-9%
O=C(Cc1ccc(S(=O)(=O)N2CCCC2)s1)Nc1cccc([N+](=O)[O-])c1	-3%	-16	-7%	16µM*	?	-7%
NC(=O)c1ncn([C@@H]2O[C@H](CNC(=O)[C@H](N)CSCc3ccccc3)[C@@H](O)[C@H]2O)n1	9%	51	8%	12%	18%	13%
Cn1cccc1C1NC(=O)c2c(sc3c2CCC(C(C)(C)C)C3)N1 (stereo not drawn)	nt	?	-2%	18µM*	-30%	-8%
CCN1CCN(c2ccc(S(=O)(=O)N3CCOCC3)cc2NC(=O)c2cc(Cl)nc3ccccc23)CC1	-3%	-17	6%	16µM*	?	3%
COc1cccc(/C=N/Nc2nc3ccccc3[nH]2)c1O	?	-55*	12µM*	23µM*	18µM*	?
Cc1ccc(S(=O)(=O)N2CCN(C(=O)CN3C(=O)NC4(CCCC4)C3=O)CC2)c(C)c1	-1%	4	2%	-24%	1%	5%
Cc1cccc(NC(=O)CSc2nc3n[nH]c(C)c3c(=N)n2-c2cccc(Cl)c2)c1	nt	nt	nt	15µM*	18µM*	nt
COc1ccc(C2N=C(Nc3nc4ccccc4o3)NC3=C2C(=O)CC(C)(C)C3)cc1 (stereo not drawn)	nt	nt	nt	6.3µM*	6.3µM*	nt
CCOc1cc(OCC)cc(C(=O)N2CCC[C@@H]2C(=O)N2CCC[C@H]2C(=O)NCc2ccncc2)c1	nt	53	1%	-20%	-18%	10%
CCOC(=O)N1CCC(N2C(=O)c3ccccc3C2Nc2ccc(S(=O)(=O)N(CC)CC)cc2)CC1 (stereo not drawn)	2%	-7	-4%	?	?	-12%
Cc1ccc(-c2csc3ncnc(NS(=O)(=O)c4ccc(Cl)cc4)c23)cc1	0%	10	-2%	-29%	-10%	-15%
Cc1ccccc1NC(=O)CSc1nc(-c2ccccc2)cn1-c1ccccc1F	nt	nt	nt	23µM*	?	nt
CN(c1ccc(F)cc1)S(=O)(=O)c1ccc(Cl)c(C(=O)NC2(C)CCS(=O)(=O)C2)c1 (stereo not drawn)	11%	8	0%	?	-22%	2%
